From PubChem BioAssay (NCI) come the findings set out here.

This is part of a sample that, as a whole, favours compounds with a hit. Of some 83,000 tested, about 20% had one in any assay.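 Plates (96-well) were seeded with cells, treated with compound at one concentration, and incubated for 48 hours before percent growth was determined.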 A number with no mark means an inactive call. The source made the active and inactive calls. The calls were made as follows: active = growth percent below 10; inactive = the rest.

Test systems include SR leukemia; RPMI-8226 leukemia; OVCAR-8 ovarian; OVCAR-5 ovarian; OVCAR-4 ovarian; SK-OV-3 ovarian; IGROV1 ovarian; OVCAR-3 ovarian; HS 578T breast; NCI/ADR-RES ovarian; T-47D breast; BT-549 breast; MDA-MB-435 melanoma; SW-620 colon; MCF7 breast; HCC-2998 colon; KM12 colon; HCT-116 colon.
Experiment in all cases: NCI-60 one-dose screen, 48 h (100 = growth as untreated, 0 = no growth, -100 = all killed)
What all share (details): 10 µM unless noted

Regarding `O=C(NCCN1CCOCC1)OCc1ccc2c(Cl)cc(Cl)c(O)c2n1`, the growth with SR leukemia is 68.4%; in the assay on RPMI-8226 leukemia, 56.2%; in the assay with OVCAR-8 ovarian it was 49.2%; with OVCAR-5 ovarian it was 106%; with OVCAR-4 ovarian, 49.4%; with SK-OV-3 ovarian it was 91.8%. Moreover, the growth with IGROV1 ovarian was 57.8%; in the assay on OVCAR-3 ovarian it was 62.1%; in the assay on HS 578T breast, 83.1%; in the assay with NCI/ADR-RES ovarian it was 5.25% (active); in the assay with T-47D breast it was 74.8%; with BT-549 breast, 83%. For the same compound, the growth was 65.8% in the assay on MDA-MB-435 melanoma; 87.6% in the assay with SW-620 colon; 51% with MCF7 breast; 83.5% in the assay with HCC-2998 colon; 53.2% in the assay on KM12 colon.

For `O=C(Oc1ccc2c(c1)sc1nc(-c3ccccc3)[nH]c(=O)c12)C(F)(F)F`, the growth was 18.9% with SR leukemia; 24.1% in the assay with RPMI-8226 leukemia; 40.8% in the assay on OVCAR-8 ovarian; 73.4% with OVCAR-5 ovarian; 51.4% with OVCAR-4 ovarian; 50.2% with SK-OV-3 ovarian. Besides, the growth is 32.9% in the assay on IGROV1 ovarian; 9.6% (active) with OVCAR-3 ovarian; 18.8% with HS 578T breast; 7.5% (active) with NCI/ADR-RES ovarian; 32.3% in the assay with T-47D breast; 44.3% in the assay with BT-549 breast. Also, the growth in the assay on MDA-MB-435 melanoma is -55.4% (active); in the assay with MCF7 breast, 17.1%; with HCT-116 colon it was 19.8%; in the assay with HCC-2998 colon it was 31.2%; with KM12 colon it was 11.2%.

As for `COc1ccc2c(O)c(/C=C3\N=Nc4ncccc43)oc2c1C[C@@H]1CCNC[C@H]1F`, the growth was -22.1% (active) in the assay on SR leukemia; -4.16% (active) with RPMI-8226 leukemia; -20.5% (active) with OVCAR-8 ovarian; 17% in the assay with OVCAR-5 ovarian; -37.8% (active) with OVCAR-4 ovarian; 15% with SK-OV-3 ovarian. Besides, the growth in the assay on IGROV1 ovarian was -2.07% (active); in the assay on OVCAR-3 ovarian it was -17.9% (active); in the assay on HS 578T breast it was -1.31% (active); in the assay with NCI/ADR-RES ovarian it was 1.39% (active); in the assay with T-47D breast, 29.7%; in the assay on BT-549 breast it was -43.2% (active). The growth in the assay on MDA-MB-435 melanoma is -9.87% (active); in the assay with MCF7 breast, -14.5% (active); in the assay on HCT-116 colon, -59.6% (active); with HCC-2998 colon, -21.5% (active); with KM12 colon it was -48.7% (active).

As for `CNC(=O)NCC1OC(n2cnc3c(NC(=O)Nc4ccccc4)ncnc32)C2OC(=O)CC12` (stereo unspecified), the growth in the assay with SR leukemia was 90.3%; with RPMI-8226 leukemia, 105%; in the assay with OVCAR-8 ovarian, 96.4%; in the assay on OVCAR-5 ovarian, 96.8%; with OVCAR-4 ovarian it was 106%; in the assay on SK-OV-3 ovarian it was 102%. For the same compound, the growth with IGROV1 ovarian is 92.3%; with OVCAR-3 ovarian it was 91.7%; with HS 578T breast, 105%; with NCI/ADR-RES ovarian it was 96.8%; in the assay on T-47D breast, 91.6%; with BT-549 breast, 100%. The growth in the assay with MDA-MB-435 melanoma is 101%; with SW-620 colon it was 106%; in the assay with MCF7 breast, 97.9%; in the assay with HCC-2998 colon, 93.1%; with KM12 colon, 106%.

On to `CCOC(=O)/C=C1\S/C(=N\Nc2cc(=O)[nH]c3ccc(Br)cc23)N(c2ccccc2)C1=O`, for which the growth in the assay on SR leukemia was 3.76% (active); in the assay with RPMI-8226 leukemia it was -12.5% (active); in the assay on OVCAR-8 ovarian it was 72.2%; in the assay on OVCAR-5 ovarian it was 102%; in the assay with OVCAR-4 ovarian, 58%; in the assay with SK-OV-3 ovarian it was 110%. In addition, the growth in the assay on IGROV1 ovarian is 58.7%; with OVCAR-3 ovarian, -17% (active); in the assay with HS 578T breast it was 74.7%; in the assay on NCI/ADR-RES ovarian, 97.1%; with T-47D breast, 7.62% (active); with BT-549 breast, 75.1%. The growth in the assay with MDA-MB-435 melanoma was 94.5%; in the assay on SW-620 colon it was 27.8%; in the assay with MCF7 breast it was 22.2%; with HCC-2998 colon, 110%; in the assay on KM12 colon it was 88.5%.

Turning to `CN(C)CCCC1(c2ccc(F)cc2)OCc2cc(-c3csc4ccccc34)ccc21` (stereo unspecified), the growth in the assay on SR leukemia is -8.7% (active); with RPMI-8226 leukemia it was -40.7% (active); with OVCAR-8 ovarian it was -23.2% (active); in the assay with OVCAR-5 ovarian, 37%; with OVCAR-4 ovarian it was 26.4%; in the assay on SK-OV-3 ovarian, 81.9%. In addition, the growth with IGROV1 ovarian is -31.1% (active); with OVCAR-3 ovarian, -58.2% (active); in the assay on HS 578T breast it was 19.3%; in the assay with NCI/ADR-RES ovarian it was 37.9%; in the assay on T-47D breast, 26.4%; in the assay on BT-549 breast it was 84.2%. The growth in the assay on MDA-MB-435 melanoma was -91.4% (active); in the assay on MCF7 breast it was -62.5% (active); in the assay with HCT-116 colon, -44.2% (active); with HCC-2998 colon it was -82.9% (active); in the assay on KM12 colon, -83.2% (active).

With `CN(C)c1ccc(/C=N\NC(=O)c2ccc3nc(-c4ccc(Cl)cc4)[nH]c3c2)cc1`, the growth is 20.7% with SR leukemia; 67.4% in the assay with RPMI-8226 leukemia; 51.3% in the assay on OVCAR-8 ovarian; 89.2% with OVCAR-5 ovarian; 36.4% in the assay on OVCAR-4 ovarian; 98.3% in the assay on SK-OV-3 ovarian. For the same compound, the growth with IGROV1 ovarian is 40.2%; in the assay on OVCAR-3 ovarian, 70.7%; in the assay with HS 578T breast it was 70%; in the assay with NCI/ADR-RES ovarian it was 77%; in the assay with T-47D breast it was 59.4%; in the assay on BT-549 breast, 106%. Also, the growth with MDA-MB-435 melanoma was 93.9%; in the assay on SW-620 colon it was 46.3%; with MCF7 breast, 17.4%; with HCC-2998 colon it was 79%; in the assay on KM12 colon, 64.9%.

For the compound `CNC(=O)Nc1ccc(-c2ccc3ncnc(Nc4cccc(Cl)c4)c3c2)cc1`, the growth with SR leukemia was 27.6%; in the assay with RPMI-8226 leukemia it was 55.1%; in the assay on OVCAR-8 ovarian, 54.6%; in the assay with OVCAR-5 ovarian, 55.1%; with OVCAR-4 ovarian it was 69.7%; in the assay with SK-OV-3 ovarian, 19.3%. Further, the growth in the assay with IGROV1 ovarian was 12.3%; in the assay with OVCAR-3 ovarian it was 39.6%; with HS 578T breast, 46.5%; in the assay on NCI/ADR-RES ovarian, 57.6%; in the assay with T-47D breast, -4.13% (active); in the assay on BT-549 breast, 50.9%. The growth in the assay with MDA-MB-435 melanoma was 64%; in the assay on SW-620 colon, 93.9%; in the assay on MCF7 breast it was 22.6%; in the assay on HCC-2998 colon it was 74%; in the assay on KM12 colon it was 61.3%.
